Key:
[1] = biological target: T1, Aspartate--tRNA(Asp/Asn) ligase (Mycobacterium tuberculosis (strain ATCC 25618 / H37Rv)) (UniProt P9WFW3); assay: Assay for Asp RNA synthetase-1 from Mycobacterium tuberculosis; format: functional; parameters: scale not given: direction of the effect not stated beside the values; details: 30 µM; further: in the data most compounds retested in dose-response had high values
T1 sequence (whole entry): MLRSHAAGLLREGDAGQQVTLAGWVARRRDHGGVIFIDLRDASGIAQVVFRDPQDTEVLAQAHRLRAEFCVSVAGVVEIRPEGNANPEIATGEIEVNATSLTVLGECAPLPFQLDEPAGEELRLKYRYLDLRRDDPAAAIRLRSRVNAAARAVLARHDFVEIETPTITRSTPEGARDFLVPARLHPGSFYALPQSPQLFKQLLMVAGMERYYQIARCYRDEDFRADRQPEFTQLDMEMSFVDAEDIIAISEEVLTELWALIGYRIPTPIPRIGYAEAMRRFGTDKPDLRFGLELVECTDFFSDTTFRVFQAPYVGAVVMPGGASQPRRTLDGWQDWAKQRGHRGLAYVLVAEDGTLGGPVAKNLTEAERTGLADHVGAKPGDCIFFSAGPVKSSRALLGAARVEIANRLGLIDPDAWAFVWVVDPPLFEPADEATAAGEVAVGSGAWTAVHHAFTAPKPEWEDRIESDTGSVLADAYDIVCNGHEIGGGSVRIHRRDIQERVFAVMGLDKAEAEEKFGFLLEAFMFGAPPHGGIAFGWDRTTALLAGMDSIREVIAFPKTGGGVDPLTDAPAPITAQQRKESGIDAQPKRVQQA

[2] = biological target: Shiga toxin 2 (Escherichia coli O157:H7) (UniProt P09385+P09386); assay: E. coli 0.157:H7 Shiga Toxin SOP - stx2 screening assay; format: functional; parameters: scale not given: direction of the effect not stated beside the values; details: 30 µM

## CCC1CN(C(=O)Nc2cnc3c(cnn3C(C)C)c2)CCO1 (centres undefined)
[1]
  Percent Effect: 0.932%
[2]
  Percent Effect: 13.4%

## Cc1nccn1C1CCCN(C(=O)c2cc(O)nc3ccccc23)C1 (centres undefined)
[1]
  Percent Effect: 1.77%
[2]
  Percent Effect: 5.42%

## Cc1cccc(CS(=O)(=O)CC(=O)NCCCOC(C)C)c1
[1]
  Percent Effect: -3.37%
[2]
  Percent Effect: -44.7%

## CCc1nc(CN2CCCC(NCc3ccc(C(N)=O)cc3)C2)no1 (centres undefined)
[1]
  Percent Effect: -2.68%
[2]
  Percent Effect: -8.49%

## O=C(COCc1ccccc1)N1CCCC(n2cncn2)C1 (centres undefined)
[1]
  Percent Effect: -3.66%
[2]
  Percent Effect: 22.6%

## CCn1c(N)nc2cc(C(=O)NCc3ccccc3Cl)cnc21
[1]
  Percent Effect: 6.55%
[2]
  Percent Effect: -1.88%

## Cc1[nH]ccc1C(=O)N1CCC(c2nnc(Cn3cccn3)n2C)CC1
[1]
  Percent Effect: -2.14%
[2]
  Percent Effect: -9.29%

## Cn1cc(-c2cnc(N3CCOCC3)nc2)cc1C(=O)O
[1]
  Percent Effect: -4.12%
[2]
  Percent Effect: 9.97%

## Cc1cccc(CN2C[C@@H]3CN(C(=O)NC(C)C)C[C@@H]3C2=O)c1
[1]
  Percent Effect: 0.565%
[2]
  Percent Effect: -52.1%

## CC(=O)N1CCCC1c1cccc(Cc2ccc(F)cc2)n1 (centres undefined)
[1]
  Percent Effect: -5.96%
[2]
  Percent Effect: 5.81%

## CC(C)C(C(=O)N1CCN(Cc2ccncc2)CC1)n1cncn1 (centres undefined)
[1]
  Percent Effect: 7.46%
[2]
  Percent Effect: -21.4%

## CCCN(Cc1ccccc1)Cn1nc(C)c2c(C)onc2c1=O
[1]
  Percent Effect: 9.28%
[2]
  Percent Effect: 6.54%

## O=C(c1cc(Cl)c2c(c1)OCO2)N1CCN(c2ccccn2)CC1
[1]
  Percent Effect: -0.949%
[2]
  Percent Effect: 18.3%

## O=C(CC1CC1)N1C[C@@H]2CCN(c3cnccn3)C[C@@H]2C1
[1]
  Percent Effect: -5.94%
[2]
  Percent Effect: -0.992%

## Cc1ccc(N2CCCN(C(=O)CC3CCCO3)CC2)nn1 (centres undefined)
[1]
  Percent Effect: 10.1%
[2]
  Percent Effect: 18.1%

## Cc1ccc(NS(=O)(=O)CC2=NC(=O)n3cccc3C2=O)cc1
[1]
  Percent Effect: -1.02%
[2]
  Percent Effect: -73.8%

## CCN1CCN(S(=O)(=O)c2ncn(C)c2Cl)CC1
[1]
  Percent Effect: -2.51%
[2]
  Percent Effect: -7.16%

Source: ChEMBL document CHEMBL3988442, “University of Dundee, Small-Polar-MMV Screening Library” (2021)
